Shown are actives, neighbours in structure and some others; about 0.78% of the full set was active somewhere.
RECQ1 helicase – RECQ1 (human) helicase inhibition. Potency, µM (titrated, usually from 57.3 µM), without a hit: at the top dose activity, negative = inhibition, most hits filed as inhibitors. RECQ1 DNA unwinding, red fluorescence kinetic read. hit rate 0.54% among 240,000. AID 2549. P46063;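 also: plate controls were vehicle for no effect and no enzyme for full effect; nearly all actives have a fitted effect of over 30% in size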
Target sequence (P46063 whole entry, looked up): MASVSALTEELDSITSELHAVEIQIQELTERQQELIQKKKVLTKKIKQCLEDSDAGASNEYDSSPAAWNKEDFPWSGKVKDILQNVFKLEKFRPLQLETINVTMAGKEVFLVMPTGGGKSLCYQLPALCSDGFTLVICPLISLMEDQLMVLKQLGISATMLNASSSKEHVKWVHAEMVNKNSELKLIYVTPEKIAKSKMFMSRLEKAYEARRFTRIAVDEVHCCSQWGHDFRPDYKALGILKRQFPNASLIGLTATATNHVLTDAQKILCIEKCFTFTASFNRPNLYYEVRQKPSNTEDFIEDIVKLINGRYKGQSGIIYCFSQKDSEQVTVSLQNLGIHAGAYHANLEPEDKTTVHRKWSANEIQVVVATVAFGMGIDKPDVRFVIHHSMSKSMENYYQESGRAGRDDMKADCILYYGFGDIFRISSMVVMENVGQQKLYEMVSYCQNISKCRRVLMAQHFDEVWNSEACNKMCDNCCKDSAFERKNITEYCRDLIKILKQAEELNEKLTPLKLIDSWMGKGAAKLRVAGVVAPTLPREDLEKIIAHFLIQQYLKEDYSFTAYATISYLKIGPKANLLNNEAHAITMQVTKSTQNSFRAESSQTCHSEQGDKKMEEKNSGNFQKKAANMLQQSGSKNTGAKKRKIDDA
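50 nM RECQ1T1 preincubated 15 min with compound in Tris pH 8.0 buffer with MgCl2, DTT, Tween-20 and 2.5 ug/ml poly(dI-dC); started with 200 nM TAMRA/BHQ-2 forked duplex and 2 mM ATP. Unwinding read as fluorescence (525/598 nm), two reads 2 h apart.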
L3MBTL1 block – inhibitors of human L3MBTL1; AID 485360; Potency, µM (top dose mostly 57.1 µM), for inactives: top-dose activity, negative = inhibition, usual class: inhibitors; hit rate 0.66% among 230,000; Q9Y468; AlphaScreen L3MBTL1–H3K9me1 peptide binding; also: nearly all actives have a fitted effect of over 60% in size
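Read-out is AlphaScreen signal from streptavidin donor and nickel chelate acceptor beads (10 ug/mL final each) bridging L3MBTL1 (50 nM) and biotinylated K9-monomethylated H3(1-15) peptide (75 nM), after 30 min compound exposure at room temperature.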
APEX1 inh – APE1 (human) endonuclease inhibition; P27695; recombinant APE1, TAMRA/BHQ-2 abasic DNA cleavage fluorescence; Potency, µM (titrated, usually from 65.8 µM), inactives show at the top dose activity change, negative = inhibition, actives largely listed as inhibitors; hit rate 0.35% among 350,000; AID 2517;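 also: plate controls were vehicle for no effect and reference inhibitor for full effect; nearly all actives have a fitted effect of over 55% in size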
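Activity was derived from the fluorescence gain between first and third kinetic reads (60 s intervals, ex 525/em 598 nm) after 50 nM THF-abasic TAMRA/BHQ-2 duplex was added to 0.75 nM APE1 preincubated 15 min with compound.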
BLM helicase inh – blocks DNA unwinding by human BLM helicase. Potency, µM (series often up to 56.1 µM), without a hit: at the top dose activity change, negative = inhibition, actives largely listed as inhibitors. recombinant BLM DNA unwinding, fluorescence dequenching. AID 2528. hit rate 0.2% among 350,000;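 also: plate controls were vehicle for no effect and no enzyme for full effect; nearly all actives have a fitted effect of over 35% in size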
The depositor's hits bear a star; i = inactive; ? = inconclusive; / = no result shown; ! = repeats disagree; [ ] = dose if it differs, or a comment. Calls follow the shape of the dose curve; as a rule, active = well fitted curve in the direction sought with a large enough effect; inconclusive = small, poorly fitted or top-dose-only effect, or another doubt; inactive = no such curve, though single readings can be large; an effect the other way counts as inactive or inconclusive. Unless noted, % is scaled to controls: 0 for no effect and ±100 for the full control effect; potency is read from the fitted curve at half-maximal effect.

SMILES	RECQ1 helicase	L3MBTL1 block	APEX1 inh	BLM helicase inh
COc1ccc(C(CC(=O)N2CCOCC2)c2c(OC)cc(OC)c3c(-c4ccccc4)cc(=O)oc23)cc1 (configuration not stated)	-21.0%	/	31.6µM*!	22.4µM*!
Cc1cc2cc(CNC(=O)c3ccc(S(=O)(=O)N4CCCCC4)cc3)ccc2n1C	3.7%	/	-2.4%	-1.5%
c1ccc2[nH]c(NCCCc3cnc[nH]3)nc2c1	-2.2%	/	-11.2%	-6.8%
Cc1cc(OCC(=O)N2CCC(c3nc4ccccc4s3)CC2)ccc1Cl	/	/	/	-10.4%
O=C(O)CCCNc1cc(N2CCC3(CC2)OCCO3)c2noc3c2c1C(=O)c1ccccc1-3	-25.1%	10µM*	?	-25.4%
COc1ccc(-c2nnc3n2N=C(c2ccccc2OC)CS3)cc1	-12.2%	/	-0.2%	3.8%
C=C(C)C(=O)Nc1ccc2c(c1)OCCOCCOCCO2	?	3.55µM*	-1.3%	?
CC(C)(C)n1ncc2c(=O)n(Cc3ccc(Cl)c(OC(F)(F)F)c3)cnc21	/	/	-6.5%	/
COc1cc2c(-c3ccc(O)cc3)nc3c(c(C)nn3-c3ccccc3)c2cc1OC	-1.4%	6.8%	4.2%	14.1µM*
Cc1cccc(-c2nn(C(=S)Nc3ccccc3)cc2-c2ccnc3ccccc23)n1	-13.7%	/	-3.2%	3.9%
O=C1NC(=S)S/C1=C\c1ccc(SCc2ccccc2)o1	?	28.2µM*	?	-1.3%
CCOC(=O)N1CCN(c2cc(NCCC(=O)O)c3c4c(onc24)-c2ccccc2C3=O)CC1	?	8.91µM*	?	-22.1%
COc1ccc(CNC(=O)c2cc3c(=O)n(Cc4cccs4)ccc3nc2C)cc1	/	/	/	0.5%
O=C(NNC(=O)c1cc2cc3ccccc3nc2s1)c1ccc(F)cc1	-0.7%	33.7%	6.31µM*	-23.6%
c1nc(NC2CCCCCC2)c2[nH]cnc2n1	-1.8%	-12.8%	141µM*	3.7%
O=C(NN1C(=O)CSC1=S)C(=O)NN1C(=O)CSC1=S	10µM*	0.794µM*	2.24µM*	86.5%
CN(C)c1cccc2c1C(=O)c1ccccc1C2=O	-5.2%	25.1µM*	-6.0%	-5.3%
COc1ccc(CN2C(=O)N(c3ccc(F)cc3)C(=O)C2CC(=O)Nc2ccccc2)cc1 (configuration not stated)	/	/	/	-4.5%
C=CCn1c(SCC(=O)N2CCOCC2)nc2scc(-c3ccco3)c2c1=O	-28.5%	?	-15.0%	17.8µM*
O=c1c(-c2ccccc2)coc2cc(O)cc(O)c12	-13.4%	/	?	22.4µM*
Cc1cccc2cc(C(c3nnnn3C(C)(C)C)N(Cc3ccco3)CC3CCCO3)c(=O)[nH]c12 (configuration not stated)	-8.3%	?	28.2µM*	-14.1%
O=C(COc1ccc(F)cc1)Nc1ccccc1C(=O)OCc1cc(=O)n2ccsc2n1	/	/	/	-6.7%
CS(=O)(=O)c1ccc(C(=O)Nc2nc(-c3ccco3)c(-c3ccco3)s2)cc1	/	7.08µM*	-19.4%	/
CCOc1ccccc1/C=C/c1onc(C)c1S(=O)(=O)N1CCC(C(=O)N2CCCCC2)CC1	/	/	/	-6.4%
CN1/C(=C/C(=S)NC(=O)C2(C)CC2(Cl)Cl)C(C)(C)c2ccccc21 (configuration not stated)	i	-11.3%[11.4 µM]	2.9%	-8.0%
SMILES	RECQ1 helicase	L3MBTL1 block	APEX1 inh	BLM helicase inh
COc1cc(C(CC(=O)N2CCCC2)c2c(OC)cc(OC)c3c(-c4ccccc4)cc(=O)oc23)cc(OC)c1OC (configuration not stated)	17.8µM*	/	?	-21.8%
O=C(CN1C(=O)/C(=C2\SC(=S)N(CCS(=O)(=O)O)C2=O)c2ccccc21)Nc1cccc(Br)c1	/	/	6.7µM*	-14.9%
S=c1[nH]nc(-c2ccccn2)n1/N=C/c1ccc(Br)s1	-6.4%	28.2µM*	20.7%	6.5%
CSCC[C@H](NC(=O)[C@H](CCC(N)=O)NC(=O)[C@H](CCCCN)NC(=O)[C@H](CCCNC(=N)N)NC(=O)[C@H](Cc1ccc(O)cc1)NC(=O)[C@H](CCCNC(=N)N)NC(=O)[C@H](CO)NC(=O)[C@H](Cc1ccc(O)cc1)NC(=O)[C@H](CO)NC(=O)[C@H](CC(=O)O)NC(=O)[C@@H](NC(=O)[C@@H](N)Cc1ccccc1)[C@@H](C)O)C(=O)N[C@@H](C)C(=O)N[C@H](C(=O)N[C@@H](CCCCN)C(=O)N[C@@H](CCCCN)C(=O)N[C@@H](Cc1ccc(O)cc1)C(=O)N[C@@H](CC(C)C)C(=O)N[C@@H](C)C(=O)N[C@@H](C)C(=O)N[C@H](C(=O)N[C@@H](CC(C)C)C(=O)NCC(=O)N[C@@H](CCCCN)C(=O)N[C@@H](CCCNC(=N)N)C(=O)N[C@@H](Cc1ccc(O)cc1)C(=O)N[C@@H](CCCCN)C(=O)N[C@@H](CCC(N)=O)C(=O)N[C@@H](CCCNC(=N)N)C(=O)N[C@H](C(=O)N[C@@H](CCCCN)C(=O)N[C@@H](CC(N)=O)C(=O)N[C@@H](CCCCN)C(N)=O)C(C)C)C(C)C)C(C)C	-26.1%	/	-5.4%	?
COC(=O)c1sc(-c2cccs2)cc1NC(=O)/C=C/C(=O)O	-6.6%	/	-3.2%	15.8µM*
COc1ccc(C(=O)COC(=O)c2ccccc2O)c(OC)c1	/	8.91µM*	-14.9%	/
Fc1ccc(C(NCCc2ccccc2)c2nnc(-c3ccccc3Cl)o2)cc1 (configuration not stated)	/	/	/	-6.7%
Cc1ccc(NC(=O)C(Cc2ccccc2)NS(=O)(=O)c2ccc3c(c2)CCC(=O)N3)cc1 (configuration not stated)	/	/	/	-5.4%
COC(=O)c1c(NC(=O)COC(=O)c2ccccc2O)sc2c1CCCCC2	-1.6%	37.2%	6.1%	0.0%
Nc1ccc2c(c1)C/C(=C/c1ccco1)C2=O	-25.2%	28.2µM*	?	?
COc1ccccc1-c1cc(-c2ccc(O)cc2)nc(N)c1C#N	/	/	26.7µM*	31.6µM*
Cc1cc(C)cc(-n2ccnc2SCC(=O)Nc2ccccc2F)c1	/	/	/	-5.4%
Cc1ccc(NC(=O)CN(C)C(=O)c2cc3c(s2)CCCCC3)cc1	/	-1.4%	24.4%	/
COc1cccc(-c2nc3c(c(C)nn3-c3ccccc3)c3cc(OC)c(OC)cc23)c1	/	/	/	-7.3%
Cc1ccc(NC(=O)CSc2nnc(-c3ccco3)c(-c3ccco3)n2)cc1	?	20µM*	?	?
CSc1ccc(C=NNc2ccc(S(=O)(=O)Nc3ccccc3C(=O)O)cc2[N+](=O)[O-])cc1	/	20µM*	8.44µM*	/
COCCN1C(=O)/C(=C2/C(=O)N(CC(=O)Nc3ccccc3Cl)c3ccccc32)SC1=S	/	/	-9.3%	-2.4%
O=C(NN1C(=O)/C(=C/c2ccc(O)c([N+](=O)[O-])c2)SC1=S)c1ccccc1Cl	-0.7%	/	?	-8.8%
CC(=O)Oc1ccc2c(c1)Oc1cc(OC(C)=O)ccc1C21OC(=O)c2ccccc21	-6.3%	-11.8%	9.4%	248.6%

Screens: PubChem, National Center for Advancing Translational Sciences (NCATS)
